# Experimental data as given in publication PMC5540273 (PLoS ONE, 2017).
# How the values were obtained:
# Details in all cases: concentration: 1 μM,replicates: in singlicate; n = 1
# TESK1 = tested on: TESK1
# TGFBR1 = tested on: TGFBR1
# TGFBR2 = tested on: TGFBR2
# TIE1 = tested on: TIE1
# TIE2 = tested on: T1, TIE2
# T1 construct: gene TEK
# TLK1 = tested on: TLK1
# TLK2 = tested on: TLK2
# TNIK = tested on: TNIK
# TNK1 = tested on: TNK1
# TNK2 = tested on: TNK2
# TNNI3K = tested on: TNNI3K
# TRKA = tested on: T2, TRKA
# T2 construct: gene NTRK1
# TRKB = tested on: TRKB
# TRKC = tested on: T3, TRKC
# T3 construct: gene NTRK3
# TRPM6 = tested on: TRPM6
# TSSK1B = tested on: TSSK1B
# TSSK3 = tested on: TSSK3
# TTK = tested on: TTK
# TXK = tested on: TXK
# [1] = tested on: TYK2(JH1domain-catalytic)
# 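Note: KINOMEscan kinase panel screen.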
SMILES,%Inh (TESK1) [%],%Inh (TGFBR1) [%],%Inh (TGFBR2) [%],%Inh (TIE1) [%],%Inh (TIE2) [%],%Inh (TLK1) [%],%Inh (TLK2) [%],%Inh (TNIK) [%],%Inh (TNK1) [%],%Inh (TNK2) [%],%Inh (TNNI3K) [%],%Inh (TRKA) [%],%Inh (TRKB) [%],%Inh (TRKC) [%],%Inh (TRPM6) [%],%Inh (TSSK1B) [%],%Inh (TSSK3) [%],%Inh (TTK) [%],%Inh (TXK) [%],%Inh [1] [%]
C[C@@H](Oc1cc(-n2cnc3cc(-c4cnn(C)c4)ccc32)sc1C(N)=O)c1ccccc1Cl [GSK580432],37,0,0,94.2,82,0,0,48,59,64,24,100,73,50,0,14,16,25,44,45
Cl.Cl.NC[C@H](CC1CCCCC1)NC(=O)c1ccc(-c2ccnc3[nH]ccc23)s1 [GSK1581428],0,0,0,100,0,1,4,12,0,0,0,77,26,54,7,84,25,41,0,29
CS(=O)(=O)c1cccc(CNc2nc(Nc3ccc4c(c3)[C@@H]3C[C@@H]4CNC3=O)ncc2C(F)(F)F)c1,0,0,0,83,68,18,0,88,97.2,56,0,99.2,96.8,90.4,0,0,6,99.8,28,94.7
Cl.c1ccc(Oc2ccc(Nc3ccnc4cc(-c5ccc(CN6CCNCC6)o5)ccc34)cc2)nc1 [GW567142],0,21,0,0,0,9,1,0,61,38,0,98.7,0,15,50,0,5,0,11,3
CN(c1ccccc1CNc1nc(Nc2ccc3c(c2)CC(=O)N3)ncc1C(F)(F)F)S(C)(=O)=O,0,0,16,90.6,49,0,0,1,83,53,0,99.2,94.7,89,0,12,0,99.5,0,88
COc1cccc(OC)c1C(=O)Nc1cccc(-c2nn3ccccc3c2-c2ccnc(Nc3cccc(F)c3)n2)c1 [GSK361065],1,0,17,19,12,19,0,6,31,29,8,0,0,0,4,20,0,5,6,0
CS(=O)c1ccc(-c2coc3ccc(-c4n[nH]c(=O)o4)cc23)cc1 (stereo not shown),0,24,18,0,10,35,0,0,0,0,0,26,0,39,0,0,0,0,4,9
O=C(Nc1cccc(C(F)(F)F)c1)c1cccc(Oc2ccc3nccn3n2)c1,7,0,0,39,0,3,0,0,36,0,35,0,22,50,0,0,16,0,7,23
CCCC(=O)Nc1n[nH]c2ncccc12 [SB-601436],5,0,0,0,0,0,0,0,0,0,0,0,6,28,2,0,0,0,0,0
OCCn1cc(-c2cnc3nnn(Cc4ccc5ncccc5c4)c3n2)cn1,0,0,0,0,0,0,0,0,19,0,0,0,0,0,0,0,0,0,0,0
COc1cc2c(Nc3ccc(NC(=O)c4ccccc4)cc3)ncnc2cc1OCCCN1CCOCC1 [GSK301329],37,0,0,24,0,0,0,0,56,66,9,84,0,0,23,0,16,50,4,2
Cl.Nc1n[nH]c2cc(-c3ccccn3)ccc12 [GSK2189892],22,0,0,0,0,0,0,5,0,15,0,23,0,0,0,0,8,14,0,0
Cn1cc(-c2cccc3c(N)c(C(N)=O)nnc23)cn1,0,0,16,6,1,2,0,5,0,0,5,24,0,0,35,0,0,1,0,19
O=C1NCCc2[nH]c(-c3ccncc3)cc21,6,33,44,0,5,31,8,35,15,0,0,10,19,14,0,0,0,1,2,80
c1ccc(Oc2ccc(Nc3ccnc4ccc(-c5ccccn5)cc34)cc2)cc1 [GW407034],29,10,0,2,2,0,0,0,28,23,0,0,15,9,27,27,19,1,27,7
COC(=O)c1cccc(NC(=O)NC2CCN(c3ccnc(Nc4cc(OC)c(OC)c(OC)c4)n3)C2)c1 (stereo not shown) [GSK1379767],19,0,0,19,4,14,15,0,0,4,0,97.1,81,95.6,0,9,13,0,0,40
COc1cccc(C2=C(Nc3cccc(Cl)c3)C(=O)NC2=O)c1 [SB-341556],17,12,0,4,0,38,29,0,32,15,14,0,36,19,0,16,6,13,1,14
Cn1ccc2ncnc(Oc3ccc(NC(=O)Nc4cccc(C(F)(F)F)c4)c(Cl)c3)c21,0,17,0,85,94.8,74,0,18,6,0,87,53,84,84,0,0,0,25,0,0
O=C(Nc1ccc(Oc2ccc3nc(NC(=O)C4CC4)cn3n2)c(F)c1)c1cccn(-c2ccccc2)c1=O,17,9,9,92.2,90.1,0,0,34,59,0,12,87,80,20,0,0,0,10,69,0
C[C@@H]1CNc2c(sc3ccc4nc(-c5ccncc5)ccc4c23)C(=O)N1,0,0,48,0,0,0,0,0,22,0,0,0,0,0,0,33,2,16,0,46
N#Cc1cccc(C(=O)NC2CCN(c3ccnc(Nc4ccc(F)cc4)n3)C2)c1 (stereo not shown) [GSK1379708],13,4,0,3,0,0,0,0,0,4,4,0,8,28,0,0,18,0,0,14

SMILES,%Inh (TESK1) [%],%Inh (TGFBR1) [%],%Inh (TGFBR2) [%],%Inh (TIE1) [%],%Inh (TIE2) [%],%Inh (TLK1) [%],%Inh (TLK2) [%],%Inh (TNIK) [%],%Inh (TNK1) [%],%Inh (TNK2) [%],%Inh (TNNI3K) [%],%Inh (TRKA) [%],%Inh (TRKB) [%],%Inh (TRKC) [%],%Inh (TRPM6) [%],%Inh (TSSK1B) [%],%Inh (TSSK3) [%],%Inh (TTK) [%],%Inh (TXK) [%],%Inh [1] [%]
COC(=O)Nc1nc2cc(Oc3ccc(NC(=O)Nc4cc(C(F)(F)F)ccc4Cl)cc3)ccc2[nH]1.Cl [GW697465],7,28,6,91.5,99.2,0,0,0,28,8,88,100,99.7,99.8,0,0,10,1,0,14
O=c1[nH]cc(-c2ccc(O)cc2)c2sc(-c3ccncc3)cc12 [GSK1033723],0,0,0,0,89,6,0,4,0,5,18,46,0,14,2,0,9,11,5,0
Cc1n[nH]c2cc(Nc3ccnc(Nc4cccc(CN5CCOCC5)c4)n3)ccc12 [GW682569],27,54,84,45,2,9,2,25,33,10,17,100,60,45,43,0,12,37,60,95.9
Cc1ccc(Nc2ccnc(Nc3ccc4c(c3)CS(=O)(=O)C4)n2)cc1O.Cl [GW579362],53,82,99.4,88,56,30,35,68,85,80,70,100,91.7,78,25,1,27,81,90,96.9
CC(=O)Nc1ccc(-c2cc3ncnc(SCC(=O)O)c3s2)cc1,6,7,46,17,6,20,8,16,0,0,0,31,0,0,23,21,0,0,17,37
CC(C(=O)NC1CCN(c2ccnc(Nc3ccc(F)cc3)n2)C1)c1ccc(Cl)cc1 (stereo not shown) [GSK1379713],26,0,0,12,0,0,0,0,0,0,0,33,11,0,0,0,5,11,0,9
CCn1c(-c2nonc2N)nc2cncc(CNC3CCNCC3)c21.Cl [SB-747651],20,10,0,5,0,0,0,0,0,8,4,0,43,24,21,55,6,0,16,31
CN1CCN(CCNc2nc3cc(Oc4ccc(NC(=O)Nc5cc(C(F)(F)F)ccc5F)cc4)ccc3[nH]2)CC1.Cl.Cl [GW768504],0,6,4,89,60,0,2,0,30,0,0,0,0,0,0,8,0,41,0,0
FC(F)(F)c1cc(Br)cc(Nc2nccc(-c3cnn4ncccc34)n2)c1 [GW810578],11,27,99.3,18,0,0,14,0,36,0,66,48,0,1,0,5,5,41,7,0
O=C(NCC1CC1)c1ccc(-c2cc(C(=O)NC3CC3)ccc2F)cc1 [GW810445],0,27,0,0,0,0,0,0,30,0,0,14,0,0,0,0,0,12,0,19
CCOC(=O)N1CCC(n2cnc(-c3ccc(F)cc3)c2-c2ccnc(N)n2)CC1 [SB-219952],12,23,10,12,10,26,2,32,21,12,0,42,34,24,4,0,12,0,16,48
CS(=O)(=O)Nc1ccc(-c2ccnc3[nH]ccc23)cc1 [GSK993273],4,0,0,28,3,63,63,32,0,14,7,91,48,39,27,17,26,60,0,99.6
NC(=O)Nc1sc(-c2ccc(F)cc2)cc1C(N)=O [GW789449],24,27,0,0,12,4,0,33,32,26,24,98.6,89,67,1,0,0,32,21,98.6
NC(=O)c1ccc(-c2cc3ncnc(SCC(=O)O)c3s2)cc1,6,0,40,0,13,5,0,33,0,0,0,54,35,0,0,0,0,13,0,2
CN(c1cccc(CNc2nc(Nc3ccc4c(c3)CC(=O)N4)ncc2C(F)(F)F)c1)S(C)(=O)=O,0,0,0,75,42,16,3,75,57,67,0,98.3,93.5,79,0,0,15,97.5,0,58
O=C(NOCC1CC1)c1cc(Br)c(F)c(F)c1Nc1ccc(I)cc1Cl,0,0,0,0,16,47,0,12,0,0,0,1,20,0,0,0,9,0,0,0
Cc1cccc2c(-c3ccncc3)c(-c3ccc(F)cc3)nn12.Cl [GW461487],0,8,0,0,0,10,2,7,0,9,8,37,0,0,0,4,15,0,0,7
CC(=O)c1c(-c2ccncc2)[nH]c(-c2ccncc2)c1C [GW493036],25,23,25,0,1,0,0,0,0,19,0,0,0,0,33,34,13,3,35,42
C[C@@H]1CNc2c(sc3ccc4nc(-c5ccc(O)cc5)ccc4c23)C(=O)N1,8,1,60,0,25,24,0,42,14,0,1,7,0,0,0,0,4,9,7,74
CC(C)c1nc(-c2cccc(NS(=O)(=O)c3ccccc3)c2)c(-c2ccnc(Nc3ccc4c(c3)CN(C)CC4)n2)s1 [GSK1649598],97.5,94.1,94.8,91.5,99,41,33,93.7,100,96.2,85,65,41,0,68,16,0,23,71,55
